{"source": "PubChem BioAssay AID588850", "about": "(Sanford-Burnham Center for Chemical Genomics, 2011)", "note": "About 3,100 (0.86%) of roughly 360,000 compounds were called active. The sample holds actives, similar compounds and a random draw of the others, so the mix is not that of the screen. Unmarked numbers belong to inactive results.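 How the source made its calls: active means at least 50% inhibition at 5 µM, scaled per plate between neutral and stimulator controls; inactive means the rest.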", "data": [{"assay": "NF-kB reporter blockers in CF airway cells – cell-based, GFP fluorescence, uHTS, primary screen (AID 588850);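 further: PAF is a Pseudomonas aeruginosa culture filtrate used as stimulus; plate controls were PAF-stimulated DMSO wells for no effect and unstimulated DMSO wells for full effect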", "details": "KKLEB NF-kB-GFP reporter, PAF-induced, GFP fluorescence overnight; at 5 µM; stronger effect = higher value", "values": [{"smiles": "Cc1ccc(NC(=O)NC(=O)CSc2nnc(-c3ccc(OC(F)F)cc3)n2N)c(C)c1", "inhibition": "-26.2%"}, {"smiles": "CCN(CC)S(=O)(=O)c1ccc(N2CCCC2)c(NC(=O)c2ccc([N+](=O)[O-])o2)c1", "inhibition": "10.6%"}, {"smiles": "Cc1cccc(NC(=O)CSc2nnc(CCCCCNC(=O)OC(C)(C)C)o2)c1C", "inhibition": "-6.7%"}, {"smiles": "CN1CCc2c(sc3c2c(NCc2ccco2)nc2nnnn23)C1", "inhibition": "-14.3%"}, {"smiles": "NS(=O)(=O)c1cccc(NC(=O)COC(=O)c2cc([N+](=O)[O-])ccc2N2CCCC2)c1", "inhibition": "5.8%"}, {"smiles": "O=C(Nc1cccnc1)c1noc2c1CCCCC2", "inhibition": "-3.7%"}, {"smiles": "C#CCN(C[C@@H]1[C@@H](OC(=O)NC2CC2)[C@@H](OC(=O)NC2CC2)Cn2c(=O)ccc(=O)n21)S(=O)(=O)c1ccc(C)cc1", "inhibition": "53.2% (active)"}, {"smiles": "N#CCCn1ncc2ccccc21", "inhibition": "-11.2%"}, {"smiles": "CCOC(=O)/C(=C\\c1ccc([N+](=O)[O-])cc1)C(=O)c1cc(C(C)=O)c(Nc2ccccc2)s1", "inhibition": "18.8%"}, {"smiles": "CCCCCC(=O)N1C[C@H](O)[C@@H](n2cc(COC(=O)c3ccccc3)nn2)C[C@@H]1c1ccc(C)cc1", "inhibition": "-3.3%"}, {"smiles": "O=S(=O)(Nc1ccc(O)c2ccccc12)c1ccc(OC(F)(F)F)cc1", "inhibition": "96% (active)"}, {"smiles": "O=C(COC(=O)Cn1cnc2ccccc2c1=O)NCC12CC3CC(CC(C3)C1)C2", "inhibition": "-1.8%"}, {"smiles": "Cc1ccc(S(=O)(=O)/N=C2\\C=C(NS(=O)(=O)c3ccc(C)cc3)C(=O)c3ccccc32)cc1", "inhibition": "68.9% (active)"}, {"smiles": "Cc1cc(NC(=O)CS(=O)(=O)c2cn(C)c3ccccc23)no1", "inhibition": "-0.5%"}, {"smiles": "Cc1nc2sccn2c(=O)c1S(=O)(=O)NCCc1ccccc1", "inhibition": "-12.2%"}, {"smiles": "CCCCc1nc2ccc(F)cc2cc1C", "inhibition": "-14.3%"}, {"smiles": "C1=C(N2CCOCC2)/C(=C/c2nc3ccccc3[nH]2)CC1", "inhibition": "0.9%"}, {"smiles": "CC[C@]1(O)C[C@@H]2CN(CCc3c([nH]c4ccccc34)[C@@](C(=O)OC)(c3cc4c(cc3OC)N(C)[C@H]3[C@@](O)(C(=O)OC)[C@H](OC(C)=O)[C@]5(CC)C=CCN6CC[C@]43[C@@H]65)C2)C1", "inhibition": "57.6% (active)"}, {"smiles": "Cc1cc(NC(=O)CN2C(=O)NC(C)(CCc3ccccc3)C2=O)no1", "note": "(stereo not given)", "inhibition": "-2.5%"}, {"smiles": "Clc1ccc2nc(CSc3ccccc3)cn2c1", "inhibition": "-13.5%"}, {"smiles": "CCCCC(=O)Nc1c2c(nn1-c1ccc([N+](=O)[O-])cc1)CS(=O)(=O)C2", "inhibition": "5.8%"}, {"smiles": "Cn1cc(C2OC(=O)c3ccccc32)c2ccccc21", "note": "(stereo not given)", "inhibition": "41.4%"}, {"smiles": "Cc1ccc(-n2ncc3c2CC(C)(C)CC3NC(=O)Cc2c(C)noc2C)cc1", "note": "(stereo not given)", "inhibition": "28.3%"}, {"smiles": "Cc1ccc(NC(=O)CN(C)C(=O)COC(=O)c2nccnc2N)cc1", "inhibition": "-12.4%"}, {"smiles": "CCOC(=O)CN1CC23C=CC(O2)C(C(=O)Nc2ccc(F)cc2)C3C1=O", "note": "(stereo not given)", "inhibition": "-8.9%"}, {"smiles": "CCCc1nc2c(c(=O)c3ccccc3n2C)c(=O)n1C1CCCCCC1", "inhibition": "55.9% (active)"}, {"smiles": "N#C/C=C1\\Sc2ccccc2C(=O)N1CC(=O)N1CCN(S(=O)(=O)c2ccccc2)CC1", "inhibition": "8.2%"}, {"smiles": "COc1ccc(CCNC(=O)Nc2ccc3c(c2)c(=O)n(C)n3C)cc1OC", "inhibition": "14.5%"}, {"smiles": "Cc1ccc2occ(/C=N/NC(=O)c3ccccc3C)c(=O)c2c1", "inhibition": "71% (active)"}, {"smiles": "Cc1ccc(S(=O)(=O)N2C[C@H]3n4c(=O)ccc(=O)n4C[C@H](OC(=O)NC4CCCC4)[C@@]3(O)C2)cc1", "inhibition": "-0.9%"}, {"smiles": "COc1ccccc1CC(NC(C)=O)C(=O)NC1CCN(C(=O)Nc2ccccc2Cl)CC1", "note": "(stereo not given)", "inhibition": "2.1%"}, {"smiles": "Cc1ccc2c(c1)N(CC(=O)N1CCCc3ccccc31)C(=O)C(C)O2", "note": "(stereo not given)", "inhibition": "7.2%"}, {"smiles": "COc1cccc(NC(=O)COC(=O)c2ccc3ccccc3n2)c1", "inhibition": "3.6%"}, {"smiles": "Brc1ccc2ncnc(NCc3cccnc3)c2c1", "inhibition": "57% (active)"}, {"smiles": "O=C(N/N=C/c1cc(Br)c(O)c([N+](=O)[O-])c1)C(O)(c1ccccc1)c1ccccc1", "inhibition": "-3.5%"}, {"smiles": "O=C(COC(=O)c1cccnc1Cl)Nc1ccc(S(=O)(=O)N2CCOCC2)cc1", "inhibition": "5.3%"}, {"smiles": "CCCCOc1ccc(C(=O)NCC(=O)OCC(=O)N2CCN(S(=O)(=O)c3ccc(C)cc3C)CC2)cc1", "inhibition": "-0.3%"}, {"smiles": "O=c1[nH]c(/C=C/c2cccc(Br)c2)nc2ccccc12", "inhibition": "20.4%"}, {"smiles": "Cc1nn(-c2ccccc2)c(Cl)c1/C=N/NC(=O)c1nn(C)cc1[N+](=O)[O-]", "inhibition": "52% (active)"}, {"smiles": "COc1cccc(C(NC(C)=O)c2nc(-c3ccccc3OC)cs2)c1", "note": "(stereo not given)", "inhibition": "-4%"}, {"smiles": "COc1ccc(NC(=O)c2cc(-c3cc(OC)c(OC)c(OC)c3)nc3ccccc23)c(OC)c1", "inhibition": "60.9% (active)"}, {"smiles": "CN(CC(=O)Nc1ccc(OC(F)(F)F)cc1)C(=O)C1CCC1", "inhibition": "6.5%"}, {"smiles": "COCCCNC(=S)N1CCN(c2nc(-c3cccc(OC)c3)cs2)CC1", "inhibition": "-8.2%"}, {"smiles": "CCS(=O)(=O)c1ccc(C(=O)NC)c(Cl)c1Cl", "inhibition": "4.1%"}, {"smiles": "CCCOc1ccc(-c2c(C(=O)N/N=C/c3ccco3)nnn2-c2nonc2N)cc1", "inhibition": "-21.8%"}]}]}
